Values joined by “and” are separate entries in the source; they are usually repeats but may differ in a detail not shown here. Equal entries are not always repeated. Active and inactive are the calls of the source. Unless noted, no rule for the calls is given here.

We go through seven compounds from PubChem BioAssay.

Test [1] can be described thus: A549 cell viability effects, profiling panel, calcein-AM fluorescence, 48 h, basal (AID 1162). Also: test concentration not given here. To be noted: higher = more signal.
A short description of test [2]: adipocyte viability effects, profiling panel, cell-based, 3T3-L1 adipocytes, calcein-AM fluorescence, 48 h, basal (AID 1163). Also: test concentration not given here. As to conditions: 3T3-L1 adipocytes viability, higher = more signal.
The nature of test [3]: HepG2 cell viability effects, profiling panel, calcein-AM fluorescence, 48 h, basal (AID 1164). Also: test concentration not given here. To be noted: higher = more signal.
A short description of test [4]: MM1S cell viability effects, profiling panel, calcein-AM fluorescence, 48 h, basal (AID 1165).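 Also: viability of MM1S multiple myeloma cells under basal unstimulated conditions; test concentration not given here.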 To be noted: higher = more signal.
Test [5] is described as follows: basal RPMI8226 viability, no added stimulus, profiling panel, cell-based, calcein-AM fluorescence, 48 h, PK04 Diversity Set (AID 1166).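 Also: cells grown under basal conditions without added stimulus; test concentration not given here.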 To be noted: RPMI8226 myeloma viability, higher = more signal.
Test [6] is described as follows: basal HepG2 mitochondrial membrane potential changes, profiling panel, cell-based, JC-1 fluorescence, 24 h, 100 nL compound (AID 1167). Also: test concentration not given here. To be noted: higher = more signal.
Test [7] is described as follows: basal 3T3-L1 adipocyte mitochondrial potential changes, profiling panel, cell-based, JC-1 fluorescence, 3T3-L1 adipocytes, 24 h, 100 nL compound (AID 1168). Also: test concentration not given here. As to conditions: JC-1 mitochondrial fluorescence, higher = more signal, called active from +8 up or from −8 down.
A short description of test [8]: basal RPMI8226 mitochondrial membrane potential changes, profiling panel, cell-based, JC-1 fluorescence, 24 h, 100 nL compound (AID 1169). Also: test concentration not given here. As to conditions: RPMI8226 myeloma, JC-1 mitochondrial potential fluorescence, higher = more signal.
A short description of test [9]: basal MM1S mitochondrial membrane potential changes, profiling panel, cell-based, JC-1 fluorescence, 24 h, 100 nL compound (AID 1170). Also: test concentration not given here. As to conditions: higher = more signal.
Test [10] in a line: A549 lung cancer cell viability effects, profiling panel, resazurin fluorescence, 24 h, PK04 Diversity Set (AID 1171). Also: test concentration not given here. As to conditions: higher = more signal, called active from +8 up or from −8 down.
The nature of test [11]: HepG2 liver cancer cell viability effects, profiling panel, resazurin fluorescence, 24 h, PK04 Diversity Set (AID 1172). Also: test concentration not given here. To be noted: higher = more signal.
Test [12] is described as follows: basal S. cerevisiae growth modulation, no modifier, primary screen, OD600, strain BY4716, 24 h, basal condition (AID 1173). To be noted: OD600, 24 h, higher = more signal, called active from +8 up or from −8 down.
Test [13] can be described thus: MM1S myeloma cell viability, profiling panel, resazurin fluorescence, basal, 24 h, PK04 Diversity Set (AID 1174).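 Also: MM1S multiple myeloma cell line; test concentration not given here.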 As to conditions: higher = more signal, called active from +8 up or from −8 down.
Test [14] concerns the target Dihydroorotate dehydrogenase (quinone), mitochondrial (Plasmodium falciparum (isolate 3D7)) (UniProt Q08210). Nature of the test: PfDHODH enzyme inhibitors, primary screen, biochemical, C-terminal His tag, absorbance 600 nm (AID 1175).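 Also: recombinant parasite enzyme with a five histidine tag at its C terminus; test concentration not given here.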 As to conditions: DCIP absorbance 600 nm, higher = more signal, called active from +8 up or from −8 down.
A short description of test [15]: P. aeruginosa biofilm formation inhibitors, primary screen, strain PAO1, LB-PBS medium, absorbance 600 nm (AID 1176). Also: test concentration not given here. As to conditions: P. aeruginosa PAO1 growth/biofilm, A600, 12 h; higher = more signal.
A short description of test [16]: S. cerevisiae RM11-1a growth modifiers, primary screen, strain RM11-1a, OD600, basal, 24 h (AID 1177).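 Also: cultures grown under basal conditions with no added stressor; test concentration not given here.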 As to conditions: OD600, 24 h, higher = more signal, called active from +8 up or from −8 down.
Test [17] is described as follows: E. coli acrAB mutant growth effects, primary screen, E. coli filamentation inducers, strain DRC39, OD650, 24 h (AID 1178).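 Also: growth measured as culture turbidity by optical density at 650 nm; test concentration not given here.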 To be noted: higher = more signal, called active from +8 up or from −8 down.
Test [18] in a line: E. coli acrAB mutant growth effects, primary screen, E. coli filamentation inducers, strain DRC39, OD650, 48 h (AID 1179).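 Also: screen aims at cell division blockers that make cells filament.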 To be noted: E. coli DRC39 delta-acrAB growth, higher = more signal, called active from +8 up or from −8 down.
A short description of test [19]: RPMI8226 myeloma cell viability, profiling panel, resazurin fluorescence, basal, 24 h, PK04 Diversity Set (AID 1180).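 Also: RPMI8826 multiple myeloma cell line at 5000 cells per well; test concentration not given here.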 To be noted: higher = more signal.
Test [20] has as its target E3 ubiquitin-protein ligase XIAP (Homo sapiens) (UniProt P98170). Nature of the test: XIAP binders, primary screen, biophysical, small-molecule microarray, fluorescence 635 nm (AID 1181).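 Also: score merges 667 nm emission and signal to noise over triplicate slides.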 As to conditions: small-molecule microarray binding, higher = more signal.

Chain of E3 ubiquitin-protein ligase XIAP (Homo sapiens) (P98170 whole entry, looked up): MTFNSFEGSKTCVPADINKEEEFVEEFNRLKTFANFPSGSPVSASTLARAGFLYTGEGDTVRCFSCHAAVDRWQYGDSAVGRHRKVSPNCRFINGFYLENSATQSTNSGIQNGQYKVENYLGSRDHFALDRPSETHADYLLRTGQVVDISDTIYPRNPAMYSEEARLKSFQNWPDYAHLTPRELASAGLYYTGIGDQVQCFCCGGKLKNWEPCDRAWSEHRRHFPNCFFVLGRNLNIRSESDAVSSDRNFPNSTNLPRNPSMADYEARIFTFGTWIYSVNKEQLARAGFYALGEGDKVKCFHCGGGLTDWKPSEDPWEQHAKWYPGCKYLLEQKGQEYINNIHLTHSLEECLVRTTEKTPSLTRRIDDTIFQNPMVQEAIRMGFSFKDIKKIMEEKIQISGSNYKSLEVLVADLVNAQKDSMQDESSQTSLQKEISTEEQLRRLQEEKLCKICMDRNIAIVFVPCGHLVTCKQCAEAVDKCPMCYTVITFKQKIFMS
Chain of Dihydroorotate dehydrogenase (quinone), mitochondrial (Plasmodium falciparum (isolate 3D7)) (Q08210 whole entry, looked up): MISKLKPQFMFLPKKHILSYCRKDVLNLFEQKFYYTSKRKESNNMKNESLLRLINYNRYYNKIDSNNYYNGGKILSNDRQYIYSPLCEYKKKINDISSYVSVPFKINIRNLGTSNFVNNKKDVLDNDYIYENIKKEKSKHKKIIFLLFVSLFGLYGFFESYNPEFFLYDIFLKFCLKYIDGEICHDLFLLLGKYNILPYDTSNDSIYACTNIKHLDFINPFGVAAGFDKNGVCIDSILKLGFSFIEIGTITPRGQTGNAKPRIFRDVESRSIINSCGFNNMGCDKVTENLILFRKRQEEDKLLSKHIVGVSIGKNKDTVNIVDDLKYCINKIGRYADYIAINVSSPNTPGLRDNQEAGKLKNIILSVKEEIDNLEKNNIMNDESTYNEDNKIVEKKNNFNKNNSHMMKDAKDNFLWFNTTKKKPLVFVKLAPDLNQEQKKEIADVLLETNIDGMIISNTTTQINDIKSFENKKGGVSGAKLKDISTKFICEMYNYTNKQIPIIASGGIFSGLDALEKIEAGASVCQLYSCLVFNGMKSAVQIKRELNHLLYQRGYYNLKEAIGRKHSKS

Consider `C=CCN(Cc1ccccc1)C(=O)C(c1cccs1)N(C(=O)/C=C\C(=O)O)c1c(Cl)cccc1CO` (stereo not given), for which the z-score in test [1] was -0.159 and -0.34; in test [2], 0.036 and -0.0047; in [3], -0.876 and -0.217; in test [4], 1.21 and 1.6; in [5], 1 and -0.538; in test [6] it was -0.267 and -0.148. Moreover, the z-score in [7] was 0.426 (inactive) and 0.223 (inactive); in test [8], -0.917 and 0.247; in test [9], -0.871 and -0.502; in test [10], 0.351 (inactive) and -0.519 (inactive); in [11], 0.201 and -0.418; in test [12] it was -0.0348 (inactive) and -0.539 (inactive). Also, the z-score was 0.258 (inactive) and -0.385 (inactive) in test [13]; 0.165 (inactive) and -0.208 (inactive) in [15]; 0.0233 (inactive) and -0.276 (inactive) in [16]; 0.759 (inactive) and 0.391 (inactive) in test [17]; -1.34 (inactive) and 0.456 (inactive) in test [18]; -0.124 and -1 in [19]. Besides, the composite z-score in test [14] was 0.607 (inactive) and 1.16 (inactive); in [20], -0.0172 and -0.359.

`C=CCN(CCCCC)C(=O)C1N(CCCCCCO)C(=O)C2C(C(=O)O)C3C=CC21O3` (stereo not given): the z-score in test [1] is -0.681 and -0.373; in [2], -0.573 and -0.412; in [3], 0.122 and 0.657; in test [4] it was 1.6 and 0.379; in [5], 0.0447 and -0.164; in test [6] it was -0.649 and -0.526. For the same compound, the z-score in [7] was -0.2 (inactive) and 0.409 (inactive); in test [8], 0.15 and 0.0486; in test [9], 0.702 and -0.254; in test [10] it was -0.66 (inactive) and -0.379 (inactive); in test [11], -0.382 and -0.569; in [12], -0.0594 (inactive) and -0.411 (inactive). Also, the z-score in [13] was -0.847 (inactive) and -0.718 (inactive); in test [15] it was 0.0809 (inactive) and -0.966 (inactive); in test [16] it was -0.42 (inactive) and -0.52 (inactive); in test [17], 0.554 (inactive) and -0.272 (inactive); in test [18] it was 0.44 (inactive) and -0.188 (inactive); in [19], -0.772 and -0.735. Besides, the composite z-score in [14] is 0.0615 (inactive) and -0.082 (inactive); in [20], -0.152 and 0.0785.

`CC(C)=NO[C@@H](C)c1cc(-c2c(C)cc(C)cc2C)no1`: the z-score is -0.846 in test [1]; 0.38 in test [2]; -0.242 in [3]; -0.309 in [4]; -0.416 in test [5]; -0.182 in test [6]. The z-score was 0.478 (inactive) in test [7]; -0.328 in test [8]; -0.39 in [9]; 0.0477 (inactive) in test [10]; -0.18 in test [11]; -2.48 (inactive) in [12]. The z-score was 0.672 (inactive) in [13]; 0.499 (inactive) in test [15]; -0.395 (inactive) in test [16]; -0.328 (inactive) in test [17]; -2.9 (inactive) in test [18]; 0.0684 in [19]. Moreover, the composite z-score in test [14] is -2.98 (inactive); in test [20] it was 0.0251.

Take `COC(=O)C1=C(C)N(Cc2ccccc2)[C@]23O[C@](C(=O)OC)(C(=O)N2[C@@H]1c1ccccc1)[C@H]1CCCC(=O)[C@H]13`: the z-score in test [1] is 0.144 and -0.51; in [2], 0.474 and 0.827; in test [3] it was -0.336 and -0.818; in test [4] it was -3.25 and -1.15; in test [5], -1.18 and -0.337; in test [6], 0.662 and 0.827. In addition, the z-score in test [7] is 1.33 (inactive) and 0.966 (inactive); in test [8], -0.736 and 0.0334; in test [9], 0.291 and -0.342; in test [10] it was 0.207 (inactive) and -0.277 (inactive); in test [11], -0.483 and -0.852; in [12], -2.15 (inactive) and -0.0243 (inactive). Also, the z-score in [13] is 0.167 (inactive) and 0.867 (inactive); in [15] it was 0.39 (inactive) and -0.692 (inactive); in test [16] it was -0.186 (inactive) and -0.402 (inactive); in [17], -0.321 (inactive) and -1.18 (inactive); in test [18], -0.204 (inactive) and -1.38 (inactive); in [19] it was -0.327 and -0.466. In addition, the composite z-score in test [14] was 0.149 (inactive) and -3.24 (inactive); in test [20], 0.0548 and -0.16.

For the compound `C=CCN(C(=O)C(c1cccs1)N(CCOCCO)C(=O)/C=C\C(=O)O)c1ccc(OC)cc1` (stereo not given), the z-score in [1] was 0.995 and 1.98; in [2], 0.372 and -0.509; in [3], 1.23 and 0.751; in [4], 1.3 and 1.57; in [5], 0.566 and 0.95; in [6] it was 0.506 and 1.39. The z-score in test [7] was -2.4 (inactive) and 1.53 (inactive); in [8], -0.0898 and 0.302; in test [9] it was -1.19 and 0.702; in [10], 0.18 (inactive) and 0.294 (inactive); in test [11], 0.591 and 0.232; in test [12], -1.32 (inactive) and -1.58 (inactive). Moreover, the z-score in [13] is 0.0173 (inactive) and 0.605 (inactive); in test [15], 1.07 (inactive); in test [16] it was -1.64 (inactive) and -1.09 (inactive); in test [17], 0.997 (inactive) and 1.72 (inactive); in test [18], 1.21 (inactive) and 2 (inactive); in test [19] it was 1.25 and 0.952. For the same compound, the composite z-score in test [14] is -1.05 (inactive) and -2.65 (inactive); in test [20] it was 0.336 and -0.325.

As to `C=CCN(CCCC)C(=O)C1N(c2ccc(CCO)cc2)C(=O)C2C(C(=O)O)C3C=CC21O3` (stereo not given), the z-score in test [1] was -0.635 and 0.444; in test [2] it was 0.79 and 0.378; in test [3] it was -0.97 and -0.116; in [4] it was 0.853 and 1.11; in test [5] it was -0.0527 and 0.0382; in [6], -0.63 and 0.869. Moreover, the z-score in [7] is -0.915 (inactive) and 1.18 (inactive); in [8], 0.16 and 0.0627; in test [9], 0.748 and 1.93; in test [10], -0.223 (inactive) and -0.442 (inactive); in test [11] it was 0.533 and -0.912; in test [12], -0.539 (inactive) and -0.275 (inactive). Further, the z-score in test [13] was -0.217 (inactive) and -0.801 (inactive); in test [15], 0.633 (inactive) and 0.276 (inactive); in [16], -0.639 (inactive) and 0.159 (inactive); in test [17], 0.227 (inactive) and 0.473 (inactive); in [18], -0.248 (inactive) and 0.25 (inactive); in test [19] it was -0.0068 and 0.0215. Further, the composite z-score in test [14] was -0.51 (inactive) and -1.02 (inactive); in test [20] it was -0.53 and 0.0871.

For `C=CCN(C(=O)C1N(CCCCCCO)C(=O)C2C(C(=O)O)C3C=CC21O3)C(C)(C)C` (stereo not given), the z-score in [1] was 0.698 and -0.443; in test [2], -0.356 and -0.171; in test [3], 0.159 and 0.187; in test [4] it was 0.576 and 0.13; in test [5], -0.566 and -0.866; in test [6] it was -0.872 and -0.997. The z-score in test [7] is -0.373 (inactive) and 0.302 (inactive); in test [8] it was 0.186 and 0.699; in test [9], 1.29 and 0.193; in test [10], -0.0791 (inactive) and -0.385 (inactive); in [11], -1.01 and -0.273; in test [12], 0.158 (inactive) and 0.0807 (inactive). In addition, the z-score in test [13] was -0.184 (inactive) and -0.49 (inactive); in [15] it was -0.401 (inactive) and -0.484 (inactive); in test [16], -0.37 (inactive) and -1.03 (inactive); in test [17] it was -0.739 (inactive) and -0.371 (inactive); in [18], -0.467 (inactive) and -0.281 (inactive); in [19], -0.106 and -0.445. Further, the composite z-score in test [14] was -0.708 (inactive) and -0.59 (inactive); in test [20], -0.227 and -0.231.
